Bioassay records (PubChem BioAssay)
HP1b binding inh = HP1-beta chromodomain-methylated histone interaction inhibition; hit rate 0.56% among 390,000; AlphaScreen HP1-beta / biotin-H3K9me3 peptide binding; AID 540317; Potency, µM (doses to about 114 µM), for the others: at the top dose activity change, negative = inhibition, most hits filed as inhibitors; P83916; further: potency means the concentration at half of the fitted maximal effect; nearly all actives have a fitted effect of over 70% in size
Target sequence (P83916 whole entry, looked up): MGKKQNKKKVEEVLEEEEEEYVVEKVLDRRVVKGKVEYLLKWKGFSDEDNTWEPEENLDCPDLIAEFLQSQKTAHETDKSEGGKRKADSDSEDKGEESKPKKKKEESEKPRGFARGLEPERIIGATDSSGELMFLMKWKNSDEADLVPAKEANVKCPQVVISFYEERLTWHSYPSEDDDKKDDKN
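Compound inhibition of the preformed complex between 50 nM HP1-beta and 50 nM biotinylated H3K9me3 peptide was read by AlphaScreen. Buffer was PBS pH 7.4 with 0.01% Tween-20. Incubations ran 30 min at room temperature, with 10 ug/mL donor/acceptor beads.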
BAZ2B inh = inhibitors of human BAZ2B bromodomain. hit rate 4.4% among 360,000. Potency, µM (doses to about 114 µM), for inactives: at the highest dose activity change, negative = inhibition, actives largely listed as inhibitors. AlphaScreen BAZ2B-H3K14Ac peptide displacement. Q9UIF8; further: potency means the concentration at half of the fitted maximal effect; on the % scale 0 is the no-effect control and ±100 the full control effect; nearly all actives have a fitted effect of over 60% in size
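AlphaScreen luminescence quantifies BAZ2B engagement of H3K14Ac peptide; the protein and biotinylated peptide are both at 50 nM final, buffer PBS pH 7.4 with 0.01% Tween-20, all steps at room temperature.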
PI5P4K alpha inh = PI5P4K alpha (human) kinase inhibition; PI5P4Kalpha enzyme, ADP-Glo luminescence, 60 min; stronger effect = lower value; max response, %; AID 652105; hit rate 1.2% among 330,000; P48426; active means max response of -50% or lower; inconclusive means between -30% and -50%; inactive means -30% or higher; further: value at the top dose of about 77 µM; on the % scale 0 is the no-effect control and ±100 the full control effect
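Controls without substrate or without enzyme flank wells where PI5P4Kalpha converts substrate using 5 microM ATP (final). Incubation lasts 60 minutes at room temperature; ADP formed is read by ADP-Glo luminescence.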
L3MBTL1 block = inhibitors of human L3MBTL1 | Q9Y468 | AlphaScreen L3MBTL1–H3K9me1 peptide binding | Potency, µM (highest dose often 57.1 µM), without a hit: at the highest dose activity, negative = inhibition, hits mostly inhibitors | hit rate 0.66% among 230,000 | AID 485360; further: potency means the concentration at half of the fitted maximal effect; on the % scale 0 is the no-effect control and ±100 the full control effect; nearly all actives have a fitted effect of over 60% in size
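AlphaScreen proximity signal between nickel-chelate acceptor and streptavidin donor beads (final 10 ug/mL) reports binding of 50 nM L3MBTL1 to 75 nM biotin-H3 K9me1 peptide; complex incubated with compounds 30 min at room temperature; cefsulodin titration as control.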
JMJD2A Tudor inh = inhibitors of human JMJD2A Tudor domain; hit rate 4.4% among 390,000; O75164; Potency, µM (highest dose often 114 µM), without a hit: top-dose activity change, negative = inhibition, actives largely listed as inhibitors; AlphaScreen JMJD2A-Tudor / H3K4me3 peptide binding; further: potency means the concentration at half of the fitted maximal effect; on the % scale 0 is the no-effect control and ±100 the full control effect; nearly all actives have a fitted effect of over 50% in size
G9a inh = inhibitors of human histone lysine methyltransferase G9a; G9a H3K9 monomethylation, AlphaScreen, 2 h; Potency, µM (top dose mostly 102 µM), without a hit: top-dose activity, negative = inhibition, usual class: inhibitors; hit rate 8.8% among 350,000; Q96KQ7; further: potency means the concentration at half of the fitted maximal effect; on the % scale 0 is the no-effect control and ±100 the full control effect; nearly all actives have a fitted effect of over 75% in size
Target sequence (Q96KQ7 913-1193 limits assumed): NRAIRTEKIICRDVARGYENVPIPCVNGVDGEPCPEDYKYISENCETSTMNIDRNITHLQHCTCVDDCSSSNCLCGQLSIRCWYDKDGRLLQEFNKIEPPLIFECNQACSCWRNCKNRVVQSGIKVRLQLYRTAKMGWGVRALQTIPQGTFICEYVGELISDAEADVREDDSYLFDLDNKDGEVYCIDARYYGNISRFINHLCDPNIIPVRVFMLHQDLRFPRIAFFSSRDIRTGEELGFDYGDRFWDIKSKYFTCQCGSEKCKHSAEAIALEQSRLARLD
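Quantitative HTS format: methyltransferase activity on a biotin-tagged H3K9 peptide is measured by AlphaScreen, using a rabbit anti-monomethyl-H3K9 antibody with streptavidin donor and anti-IgG acceptor beads. Final levels are 20 nM enzyme, 500 nM peptide, 20 uM SAM; 2 h RT.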
Numbers without * were called inactive; ? = inconclusive; · = no result given; [ ] = another dose, or the depositor's remark. Hits are enriched below; roughly 11% of the tested compounds scored in any of these assays. Unless noted, the call rests on the fitted dose curve; in most records, active means well fitted inhibition curve with a large enough effect; inconclusive means small, poorly fitted or top-dose-only effect; inactive means no such curve, though single readings can be large or run the other way.

SMILES | HP1b binding inh | BAZ2B inh | PI5P4K alpha inh | L3MBTL1 block | JMJD2A Tudor inh | G9a inh
CCN1CCN(CCCOc2ccccc2-c2ccccc2)CC1 | -5% | 28µM* | -2 | 8% | 22µM* | ·
Cc1ccc(Nc2nc(N)nc(CN3CCc4ccccc4C3)n2)cc1 | 2% | ? | 2 | -19% | ? | -31%
O=C(NC1CCCC1)c1sc(=S)n2c1[nH]c(=O)c1ccccc12 | -36% | ? | · | 0% | 89µM* | ?
Cc1ccc(Cl)cc1NC(=O)Cn1c(=O)n(CCC(=O)NCc2ccc3c(c2)OCO3)c(=O)c2sccc21 | 12% | ? | · | · | -15% | ?
COc1cc2c(cc1/C=C1/NC(=O)N(CC(=O)Nc3ccccc3)C1=O)OCO2 | 4% | -18% | -15 | 0% | -8% | -35%
Cc1ccc(NC(=O)/C=C/c2ccco2)cc1F | ? | ? | · | · | -35% | 13µM*
COc1ccccc1Nc1cc2ccccc2c(=O)[nH]1 | · | · | · | · | 79µM* | ·
CN1C(=O)c2cccc3c(S(=O)(=O)Nc4cccc(C(=O)O)c4)ccc1c23 | 25% | -8% | · | · | -10% | -35%[59 µM]
CCOC(=O)CSC1=NC(=O)/C(=C/c2ccc(OC)cc2)S1 | 16% | -7% | -51* | 2% | -21% | 7.1µM*
Cc1ccc(-n2c(-c3ccc(Cl)cc3Cl)n[nH]c2=S)cc1 | 1% | 0% | -8 | 0% | -42% | ·
Cc1ccc2[nH]c(C)c(CCNC(=O)c3c(N)no[n+]3[O-])c2c1 | 71µM* | ? | 1 | · | 50µM* | ?
O=C(Nc1ccc(Oc2ccccc2)cc1)c1cnc2n(c1=O)CCS2 | 28% | -16% | -1 | · | -12% | 56µM*
COc1ccc(-c2cc(=O)oc3cc(OC(C)C(=O)NC4CC4)ccc23)cc1 (stereo not given) | 21% | -9%[57.1 µM] | 0 | -12% | -22% | -4%
Cc1ccc(NC(=O)COC(=O)CCn2c(C)csc2=O)c([N+](=O)[O-])c1 | -12% | -36% | 0 | 2% | -28% | ?
c1ccc(CN2CCN(C3=Nc4cccc5cccc3c45)CC2)cc1 | ? | ? | 5 | · | ? | ?
O=[N+]([O-])c1cc(Br)c(OCc2nnc(-c3ccccc3)o2)c(Br)c1 | -3% | ? | 6 | -10% | -55% | 28µM*
O=C(O)c1ccccc1NS(=O)(=O)c1cccc2cccnc12 | -4% | -32% | -6 | · | 20µM* | ?
CC(=O)NCCCc1ccc(C(=O)COC(=O)CNC(=O)c2ccc3ccccc3c2)cc1 | 9%[57 µM] | · | · | · | 3%[57.1 µM] | ·
COc1ccc(S(=O)(=O)NNC(=O)C23CC4CC(CC(C4)C2)C3)cc1 | 21% | -2% | 0 | · | -6% | 79µM*
Cc1nc(N2CCCC2)c2c(C(=O)Nc3cccc(Cl)c3C)c(C)oc2n1 | 9% | -6%[57.1 µM] | · | · | -18% | -30%[59 µM]
Cc1ccccc1-c1ncnn1-c1sc2c(c1C#N)CCCCC2 | -20% | -32% | · | · | ? | ?
COc1ccc(N=c2scc(-c3ccc(S(=O)(=O)N4CCOCC4)cc3)n2CCCO)cc1 | · | 50µM* | · | -5% | · | 25µM*
Cc1nc(C)c(-c2ccc(SCC(=O)Nc3ccccc3)nn2)s1 | 33% | -1% | -4 | · | 8% | 79µM*
COc1ccc(NC(=O)N2CCC3(CC2)CCN(C(=O)c2cccc(F)c2)CC3)cc1 | · | · | · | · | · | -2%[12.7 µM]
Cc1nn(CC(=O)NCc2cccc(F)c2)c(=O)c2cccn12 | ? | -13% | -2 | · | 56µM* | ·
CC1CCN2c3cc(Cl)ccc3CC3(C(=O)OC(C)(C)OC3=O)C2C1 (stereo not given) | 9% | · | · | · | 1% | ·
COC(=O)c1cc(C(=O)Nc2nnc(CC(C)C)s2)cc([N+](=O)[O-])c1 | 11% | -1% | -1 | 1% | -23% | -18%[59 µM]
COc1cccc(CNC(=O)CN2C(=O)N(c3cccc(Cl)c3)S(=O)(=O)c3ccccc32)c1OC | 46% | 4% | · | · | -8% | 4%[59 µM]
